# Assay results from article PMC7862700, “An all-to-all approach to the identification of sequence-specific readers for epigenetic DNA modifications on cytosine”.
# Tests used:
# Experiment in all cases: DAPPL (digital affinity profiling via proximity ligation, sequencing); 10 mM Tris-HCl pH 7.5, 50 mM NaCl, 1 mM DTT, 4% glycerol, room temperature, 30 min; GST-TFs on glutathione beads, 16-mer random dsDNA library, 0.1% formaldehyde crosslink after washing; high values mean tight binding
# Settings in all cases: protein: recombinant; tags: N-terminal GST; dsDNA, one strand shown
# [1] = target: T1, ELK1 (Homo sapiens, UniProt P19419 1-428)
# T1 sequence: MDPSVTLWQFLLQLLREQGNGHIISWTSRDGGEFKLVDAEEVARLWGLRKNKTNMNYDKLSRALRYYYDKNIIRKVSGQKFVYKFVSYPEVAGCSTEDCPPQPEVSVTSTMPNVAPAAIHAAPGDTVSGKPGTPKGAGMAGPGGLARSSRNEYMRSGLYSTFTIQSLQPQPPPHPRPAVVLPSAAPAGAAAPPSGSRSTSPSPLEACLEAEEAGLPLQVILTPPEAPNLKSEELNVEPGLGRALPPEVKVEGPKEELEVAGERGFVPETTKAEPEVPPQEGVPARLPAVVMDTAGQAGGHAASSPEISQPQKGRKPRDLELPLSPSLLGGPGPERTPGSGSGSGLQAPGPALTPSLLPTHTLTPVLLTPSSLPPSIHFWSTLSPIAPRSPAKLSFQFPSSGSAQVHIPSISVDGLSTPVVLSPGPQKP
# In short: (§1)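 A tag-only sample was pooled with DNA-barcoded human transcription factors that had been expressed in yeast as GST fusions and captured on glutathione beads. The pools were incubated for 30 min at room temperature with 200 nmole of a random double-stranded 16-mer DNA library in Tris/NaCl/DTT/glycerol buffer, then washed, crosslinked with 0.1% formaldehyde, proximity-ligated (BsaI/T4 ligase, 1 h, 37 °C), PCR-amplified and sequenced on an Illumina NextSeq500. Binding signal is each hexamer's read frequency for a factor divided by its frequency for the tag-only sample.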
# [2] = target: T2, GABPA (Homo sapiens, UniProt Q06546 1-454)
# T2 sequence: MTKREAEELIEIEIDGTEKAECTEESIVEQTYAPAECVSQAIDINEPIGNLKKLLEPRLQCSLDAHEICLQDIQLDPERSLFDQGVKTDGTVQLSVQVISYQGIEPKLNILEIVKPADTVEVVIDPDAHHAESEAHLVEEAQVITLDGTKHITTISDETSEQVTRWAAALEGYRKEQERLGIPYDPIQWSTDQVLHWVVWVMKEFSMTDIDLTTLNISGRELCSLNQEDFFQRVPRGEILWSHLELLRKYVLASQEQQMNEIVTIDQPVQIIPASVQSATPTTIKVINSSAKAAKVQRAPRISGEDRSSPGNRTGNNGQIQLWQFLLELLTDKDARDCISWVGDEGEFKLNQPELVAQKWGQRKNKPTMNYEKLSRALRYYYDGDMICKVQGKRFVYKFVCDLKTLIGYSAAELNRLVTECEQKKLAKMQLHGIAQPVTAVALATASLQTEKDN
# In short: as §1
# [3] = target: T3, ERG (Homo sapiens, UniProt P11308 1-479)
# T3 sequence: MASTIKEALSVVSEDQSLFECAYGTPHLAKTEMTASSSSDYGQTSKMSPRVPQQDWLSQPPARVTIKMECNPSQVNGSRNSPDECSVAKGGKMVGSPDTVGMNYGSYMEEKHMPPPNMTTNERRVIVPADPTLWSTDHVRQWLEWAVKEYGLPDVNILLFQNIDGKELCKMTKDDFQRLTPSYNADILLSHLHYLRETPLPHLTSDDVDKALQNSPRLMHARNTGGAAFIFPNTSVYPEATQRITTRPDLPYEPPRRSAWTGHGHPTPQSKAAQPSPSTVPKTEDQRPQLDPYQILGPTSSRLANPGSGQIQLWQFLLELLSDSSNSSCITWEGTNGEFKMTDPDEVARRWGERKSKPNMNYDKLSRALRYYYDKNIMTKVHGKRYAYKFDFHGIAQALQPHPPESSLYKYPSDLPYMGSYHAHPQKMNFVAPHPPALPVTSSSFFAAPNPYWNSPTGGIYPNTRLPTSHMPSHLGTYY
# In short: as §1
# [4] = target: ELF1 (Homo sapiens, UniProt P32519 1-619)
# In short: as §1
# [5] = target: T4, EHF (Homo sapiens, UniProt Q9NZC4 1-300)
# T4 sequence: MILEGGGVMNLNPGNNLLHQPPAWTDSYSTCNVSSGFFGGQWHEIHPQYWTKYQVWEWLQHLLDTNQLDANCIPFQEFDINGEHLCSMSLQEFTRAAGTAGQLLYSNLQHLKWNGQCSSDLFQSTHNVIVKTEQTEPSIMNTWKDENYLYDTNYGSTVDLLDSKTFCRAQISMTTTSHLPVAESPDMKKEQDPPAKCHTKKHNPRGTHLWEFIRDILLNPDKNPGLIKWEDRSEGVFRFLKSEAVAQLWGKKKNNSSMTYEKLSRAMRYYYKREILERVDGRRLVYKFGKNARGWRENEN
# In short: as §1
# [6] = target: SPIB (Homo sapiens, UniProt Q01892 1-262)
# In short: as §1
# [7] = target: T5, FEV (Homo sapiens, UniProt Q99581 1-238)
# T5 sequence: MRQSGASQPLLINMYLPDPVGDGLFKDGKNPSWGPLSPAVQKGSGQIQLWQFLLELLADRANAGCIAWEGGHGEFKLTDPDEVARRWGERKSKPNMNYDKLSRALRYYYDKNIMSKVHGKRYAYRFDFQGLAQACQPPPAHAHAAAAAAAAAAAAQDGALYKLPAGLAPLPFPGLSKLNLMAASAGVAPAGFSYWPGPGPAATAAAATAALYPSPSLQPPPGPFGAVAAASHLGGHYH
# In short: as §1
# [8] = target: ETV5 (Homo sapiens, UniProt P41161 1-510)
# In short: as §1
# [9] = target: ELF4 (Homo sapiens, UniProt Q99607 1-663)
# In short: as §1
# [10] = target: T6, ELK4 (Homo sapiens, UniProt P28324-2 1-405)
# T6 sequence: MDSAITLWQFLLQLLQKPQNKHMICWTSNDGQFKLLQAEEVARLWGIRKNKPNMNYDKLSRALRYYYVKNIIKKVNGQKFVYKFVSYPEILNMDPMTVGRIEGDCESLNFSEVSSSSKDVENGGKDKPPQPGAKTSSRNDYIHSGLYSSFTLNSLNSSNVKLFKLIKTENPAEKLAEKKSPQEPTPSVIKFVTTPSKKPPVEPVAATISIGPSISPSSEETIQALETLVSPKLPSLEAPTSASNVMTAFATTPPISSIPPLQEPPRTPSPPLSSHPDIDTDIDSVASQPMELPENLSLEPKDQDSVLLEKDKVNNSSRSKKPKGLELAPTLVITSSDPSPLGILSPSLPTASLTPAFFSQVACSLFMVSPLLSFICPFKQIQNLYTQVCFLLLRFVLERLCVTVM
# In short: as §1
# Sequence of SPIB (Q01892 whole entry): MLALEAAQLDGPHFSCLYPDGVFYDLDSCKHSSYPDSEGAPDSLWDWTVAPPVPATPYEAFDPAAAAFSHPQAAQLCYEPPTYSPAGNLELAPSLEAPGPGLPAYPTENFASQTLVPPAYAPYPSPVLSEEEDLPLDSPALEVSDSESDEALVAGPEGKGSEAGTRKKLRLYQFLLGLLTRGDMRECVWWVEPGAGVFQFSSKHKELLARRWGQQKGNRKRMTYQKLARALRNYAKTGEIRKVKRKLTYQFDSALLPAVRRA
# Sequence of ELF1 (P32519 whole entry): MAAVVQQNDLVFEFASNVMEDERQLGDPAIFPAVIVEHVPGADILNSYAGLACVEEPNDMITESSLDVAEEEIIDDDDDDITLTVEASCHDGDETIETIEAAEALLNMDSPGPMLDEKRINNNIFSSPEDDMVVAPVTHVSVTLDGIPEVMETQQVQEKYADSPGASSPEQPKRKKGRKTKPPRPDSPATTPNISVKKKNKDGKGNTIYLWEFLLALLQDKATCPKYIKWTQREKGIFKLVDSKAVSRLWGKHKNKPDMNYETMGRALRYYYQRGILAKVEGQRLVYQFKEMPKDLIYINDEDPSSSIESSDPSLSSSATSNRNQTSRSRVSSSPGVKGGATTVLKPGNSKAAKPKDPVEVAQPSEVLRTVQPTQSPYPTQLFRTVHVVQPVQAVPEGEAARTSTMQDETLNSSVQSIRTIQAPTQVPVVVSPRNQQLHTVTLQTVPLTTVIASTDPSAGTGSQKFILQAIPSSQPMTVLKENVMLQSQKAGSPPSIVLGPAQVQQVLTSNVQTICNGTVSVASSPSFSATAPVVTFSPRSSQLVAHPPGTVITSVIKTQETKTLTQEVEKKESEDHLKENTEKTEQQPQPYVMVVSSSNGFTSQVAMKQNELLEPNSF
# Sequence of ETV5 (P41161 whole entry): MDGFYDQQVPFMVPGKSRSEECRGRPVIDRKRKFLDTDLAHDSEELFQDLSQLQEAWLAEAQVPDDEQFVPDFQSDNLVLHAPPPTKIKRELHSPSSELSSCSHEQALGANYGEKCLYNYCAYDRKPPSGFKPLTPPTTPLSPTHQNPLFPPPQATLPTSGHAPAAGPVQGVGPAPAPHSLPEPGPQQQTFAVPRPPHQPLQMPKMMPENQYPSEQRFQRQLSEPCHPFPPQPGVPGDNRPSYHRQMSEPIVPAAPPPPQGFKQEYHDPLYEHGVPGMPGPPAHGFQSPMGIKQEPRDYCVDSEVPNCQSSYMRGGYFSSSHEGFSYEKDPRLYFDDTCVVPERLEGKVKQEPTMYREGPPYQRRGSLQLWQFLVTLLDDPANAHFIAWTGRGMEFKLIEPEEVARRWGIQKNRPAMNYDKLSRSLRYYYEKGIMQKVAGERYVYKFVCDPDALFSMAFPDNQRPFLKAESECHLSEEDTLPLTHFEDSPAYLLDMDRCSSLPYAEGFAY
# Sequence of ELF4 (Q99607 whole entry): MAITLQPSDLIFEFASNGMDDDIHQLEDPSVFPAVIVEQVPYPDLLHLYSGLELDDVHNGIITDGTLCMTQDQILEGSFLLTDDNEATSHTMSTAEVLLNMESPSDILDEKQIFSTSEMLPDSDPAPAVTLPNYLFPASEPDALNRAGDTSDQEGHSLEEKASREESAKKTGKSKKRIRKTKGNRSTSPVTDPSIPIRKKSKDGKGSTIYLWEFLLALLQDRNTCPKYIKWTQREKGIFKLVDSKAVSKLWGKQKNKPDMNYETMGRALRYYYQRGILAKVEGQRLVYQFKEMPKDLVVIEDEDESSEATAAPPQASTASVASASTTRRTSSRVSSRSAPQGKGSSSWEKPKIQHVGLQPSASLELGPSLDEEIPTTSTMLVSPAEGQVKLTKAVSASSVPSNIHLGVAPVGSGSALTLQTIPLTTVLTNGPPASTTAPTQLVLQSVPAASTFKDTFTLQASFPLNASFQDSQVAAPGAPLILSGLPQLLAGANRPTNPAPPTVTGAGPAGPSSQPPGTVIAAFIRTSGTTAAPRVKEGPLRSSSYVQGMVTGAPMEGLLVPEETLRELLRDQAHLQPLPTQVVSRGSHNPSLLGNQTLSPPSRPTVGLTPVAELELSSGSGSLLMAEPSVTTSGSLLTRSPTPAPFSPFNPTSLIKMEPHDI
sequence,measurement,setting,value
GGTAAA,binding signal,[1],"1.1 fold enrichment (6-mer frequency, TF over GST control)"
same,binding signal,[2],"1.07 fold enrichment (6-mer frequency, TF over GST control)"
same,binding signal,[3],"1.04 fold enrichment (6-mer frequency, TF over GST control)"
same,binding signal,[4],"1.08 fold enrichment (6-mer frequency, TF over GST control)"
same,binding signal,[5],"1.05 fold enrichment (6-mer frequency, TF over GST control)"
same,binding signal,[6],"1.08 fold enrichment (6-mer frequency, TF over GST control)"
same,binding signal,[7],"1.02 fold enrichment (6-mer frequency, TF over GST control)"
same,binding signal,[8],"1.06 fold enrichment (6-mer frequency, TF over GST control)"
same,binding signal,[9],"1.04 fold enrichment (6-mer frequency, TF over GST control)"
same,binding signal,[10],"1.11 fold enrichment (6-mer frequency, TF over GST control)"
